Assay outcomes (PubChem BioAssay)
Cycloheximide cs = Cycloheximide Counterscreen for Small Molecule Inhibitors of Shiga Toxin; cell reporter, cycloheximide protein synthesis inhibition counterscreen; max response, %; 300,000 compounds, 12% hits; in the data active = max response mostly above about 13%, no sharp cut-off; inactive = mostly below about 14%; also: read at 38.3 µM for the half of the compounds with a filed dose
Pf growth 48h = Primary qHTS for delayed death inhibitors of the malarial parasite plastid, 48 hour incubation; P. falciparum luciferase growth in erythrocytes, 48 h; Potency, µM (series often up to 28.7 µM), usual class: inhibitors; 310,000 compounds, 5.9% hits
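Luciferase-expressing parasites in RBCs, 2% Hct / 0.1% parasitemia final; RPMI 1640 + 0.5% Albumax; 37 C, 5% CO2, one generation; luminescence read-out, lower signal = inhibition.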
Pf growth 96h = Primary qHTS for delayed death inhibitors of the malarial parasite plastid, 96 hour incubation. P. falciparum luciferase reporter growth, 96 h. Potency, µM (highest dose often 28.7 µM), most hits filed as inhibitors. 320,000 compounds, 6.9% hits
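Erythrocytes infected with luciferase-expressing P. falciparum were dispensed at 2% hematocrit and 0.05% parasitemia (final), then incubated with compounds 96 hours at 37 C in 5% CO2. Luminescence after detection reagent addition reported growth.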
Shiga inhibitor = A qHTS for Small Molecule Inhibitors of Shiga Toxin | inhibition, % at 38.7 µM | AID 2315, 2010 | Vero cells, Shiga toxin protein synthesis inhibition reporter | 290,000 compounds, 9.2% hits; in the data active = inhibition mostly above about 28%, no sharp cut-off; inactive = mostly below about 43%
HCMV inh = qHTS Assay for inhibitors of the human cytomegalovirus (HCMV); HFF cells, HCMV-luciferase reporter, 72 h; active compounds read low; activity change, negative = inhibition, % at 57.5 µM; 410,000 compounds, 4.5% hits; AID 1259415, 2018; in the data active = activity change below about -60%; inconclusive = no clear call, values can overlap the other calls; inactive = above about -39%
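Steps: HFFs plated, 16 h 37C; compounds added; HCMV-luciferase added to MOI 1 PFU/cell; 72 h 37C; OneGlo reagent, 5 min room temperature; luminescence read, normalized to controls.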
A number is an active result; ! = a repeat was not active; [ ] = another dose, or the depositor's remark. Compounds with a hit are over-represented: about 20% of the library has one in this group of screens. Unless noted, calls follow the shape of the dose curve; as a rule, active = well fitted inhibition curve with a large enough effect; inconclusive = small, poorly fitted or top-dose-only effect, or another doubt; inactive = no such curve, though single readings can be large or run the other way.

Screening O=C(c1ccco1)N1N=C2CCCCCC2C1(O)C(F)(F)F (configuration not stated) returned Cycloheximide cs inactive, Pf growth 48h inactive, Pf growth 96h inactive, Shiga inhibitor inactive and HCMV inh -65.8.
CC(CC(=O)N(C)C1CCCCC1)S(=O)(=O)c1ccc2c(c1)NC(=O)CO2 (configuration not stated) was read as Cycloheximide cs inactive, Pf growth 48h inactive, Pf growth 96h 7.38µM, Shiga inhibitor inactive and HCMV inh inactive.
For Cc1cc(C)cc(CC(Cc2nc3ccccc3[nH]2)c2nc3ccccc3[nH]2)c1 (configuration not stated) the results were Cycloheximide cs inactive, Pf growth 48h 2.3µM, Pf growth 96h inactive, Shiga inhibitor inactive and HCMV inh -101.
Cc1ccc(-n2[nH]c(C)c(/C=C3/C=Nc4ccccc43)c2=O)cc1C was read as Cycloheximide cs inactive, Pf growth 48h inactive, Pf growth 96h inactive, Shiga inhibitor inactive and HCMV inh inactive.
Cc1ccc(C(=O)Nc2ncccc2S(=O)(=O)c2ccccc2)cc1 was read as Cycloheximide cs 12, Pf growth 48h inactive, Pf growth 96h inactive, Shiga inhibitor 66 and HCMV inh inactive.
Screening CC(C(=O)N1CCCC1)N1CCN(S(=O)(=O)c2ccc(C(C)(C)C)cc2)CC1 (configuration not stated) returned Pf growth 48h 0.828µM, Pf growth 96h 0.465µM and HCMV inh inactive.
For COc1ccc(S(=O)(=O)N2CCC(C(=O)Nc3ccc(Oc4ccccc4)cc3)CC2)cc1OC the results were HCMV inh inactive.
`O=[N+]([O-])c1ccc(N2CCN(S(=O)(=O)c3ccc4ccccc4c3)CC2)cc1NCC1CCCO1` (configuration not stated) gave Cycloheximide cs inactive, Pf growth 48h inconclusive, Pf growth 96h inactive, Shiga inhibitor inactive and HCMV inh inactive.
`O=C(Nc1ccc(C(=O)N2CCCC2)cc1)C1CCC1` gave HCMV inh inactive.
Cc1ccccc1N1CC(C(=O)Nc2nnc(SCCN3CCOCC3)s2)CC1=O (configuration not stated) was read as Cycloheximide cs inactive, Pf growth 48h inconclusive, Pf growth 96h 4.15µM, Shiga inhibitor inactive and HCMV inh inactive.
CN(C)c1ccc(/C=N/NC(=O)c2ccnn2C)cc1 was read as Cycloheximide cs 24, Pf growth 48h inactive, Pf growth 96h inactive, Shiga inhibitor 58 and HCMV inh inactive.
Screening Cc1ccc2cc(C)c3nnc(SCC(=O)NCc4ccco4)n3c2c1 returned Cycloheximide cs inactive, Pf growth 48h inconclusive, Pf growth 96h inactive, Shiga inhibitor inactive and HCMV inh inactive.
For CCCCCCCCCCOC(=O)Cn1c(COc2cccc(C)c2)[n+](C)c2ccccc21 the results were Cycloheximide cs inactive, Pf growth 48h inconclusive, Pf growth 96h 5.2µM and HCMV inh inactive.
Screening Cc1cc(Nc2cc(F)ccc2C)nc(-n2nc(C)cc2C)n1 returned HCMV inh -80.
Screening CNC(=S)N1N=C(c2ccc(C)cc2)CC1c1cc(OC)ccc1OC (configuration not stated) returned Cycloheximide cs inactive, Pf growth 48h inconclusive, Pf growth 96h inactive, Shiga inhibitor inactive and HCMV inh inactive.
Screening C[C@@H]1CN([C@H](C)CO)C(=O)CCCn2nncc2CO[C@@H]1CN(C)S(=O)(=O)c1ccccc1C#N returned HCMV inh inactive.
`COc1ccc(N(Cc2cc3ccccc3[nH]c2=O)C(=O)c2cccc(Cl)c2)cc1` gave HCMV inh inactive.
CC(C)C(OC(=O)c1nsc(Cl)c1Cl)C(=O)NC1CCCCC1 (configuration not stated) was read as Cycloheximide cs inactive, Pf growth 48h inactive, Pf growth 96h inactive, Shiga inhibitor inactive and HCMV inh inactive.
Screening COc1ccc(NC(=O)C2CCOC2=O)cc1 (configuration not stated) returned HCMV inh inactive.
`Cc1cc(Nc2ccc(Br)cc2)nc(-c2ccccc2O)n1` gave Cycloheximide cs inactive, Pf growth 48h inactive, Pf growth 96h inactive, Shiga inhibitor inactive and HCMV inh inactive.
Screening Cc1cc(-c2ccccc2)nc(-c2ccccc2)c1C returned Cycloheximide cs 26, Pf growth 48h inactive, Pf growth 96h inactive, Shiga inhibitor inactive and HCMV inh inactive.
`O=C(COc1ccc(Cl)cc1Cl)Nc1ccc(C(=O)Nc2ccccc2C(=O)O)cc1` gave Cycloheximide cs 35, Pf growth 48h inactive, Pf growth 96h inconclusive, Shiga inhibitor inactive and HCMV inh inactive.
For COc1cccc(CC(=O)Nc2cc(S(=O)(=O)N3CCOCC3)ccc2N2CCOCC2)c1 the results were Cycloheximide cs inactive, Pf growth 48h inconclusive, Pf growth 96h 10.4µM, Shiga inhibitor inactive and HCMV inh inactive.
`CC(=O)c1cccc(NC(=O)CN(C)S(=O)(=O)c2cccc3nsnc23)c1` gave Cycloheximide cs inactive, Pf growth 48h inactive, Pf growth 96h inconclusive, Shiga inhibitor inactive and HCMV inh inconclusive.
`CCOC(=O)/C=c1\s/c(=C\c2c(OCC)ccc3ccccc23)c(=O)n1CC(=O)NCC1CCCO1` (configuration not stated) gave Cycloheximide cs inactive, Pf growth 48h 12µM, Shiga inhibitor inactive and HCMV inh inactive.
For Cc1ccc(F)cc1NC(=O)CCc1c(C)nn(-c2ccc(N3CCCCC3)nn2)c1C the results were Cycloheximide cs 30.8, Pf growth 48h inconclusive, Pf growth 96h inactive, Shiga inhibitor inactive and HCMV inh inactive.
For Cc1ccc(-c2[nH]ncc2C(=O)c2ccc(Br)cc2)c(O)c1 the results were Cycloheximide cs 11, Pf growth 48h inconclusive, Pf growth 96h inconclusive, Shiga inhibitor inactive and HCMV inh inactive.
For CCCCNc1ccc2c(c1)OC[C@@H](CC(C)C)NS2(=O)=O the results were HCMV inh inactive.
For COc1ccccc1N1CCN(C(=O)CN2C(=O)COc3ccc(S(=O)(=O)N4CCCC4)cc32)CC1 the results were HCMV inh inactive.
O=C1NC(c2ccc3c(c2)OCO3)Oc2ccccc21 (configuration not stated) was read as Cycloheximide cs inactive, Pf growth 48h inactive, Pf growth 96h 5.22µM, Shiga inhibitor inactive and HCMV inh inactive.
`COc1ccc(C(=O)NCCc2ccc(C)cc2)cc1OC1CCN(C(C)=O)CC1` gave Cycloheximide cs inactive, Pf growth 48h inactive, Pf growth 96h inactive, Shiga inhibitor inactive and HCMV inh inactive.
Screening CN1CCN(CC(O)COc2ccc(Cl)cc2)CC1 (configuration not stated) returned Cycloheximide cs inactive, Pf growth 96h inactive, Shiga inhibitor inactive and HCMV inh inactive.
For Cc1[nH]c2ccccc2c1/C=N/NC(=O)c1ccc(N)cc1 the results were Cycloheximide cs inactive, Pf growth 48h inactive, Pf growth 96h inactive, Shiga inhibitor inactive and HCMV inh inactive.
`CN1CCN(C(=S)c2cn(Cc3ccccc3F)c3ccccc23)CC1` gave Cycloheximide cs inactive, Pf growth 48h inconclusive, Pf growth 96h inconclusive, Shiga inhibitor inactive and HCMV inh inactive.
`COc1ccc(C(=O)NCc2ccc3[nH]c(C)cc3c2)cc1OC` gave Cycloheximide cs inactive, Pf growth 48h inactive, Pf growth 96h inconclusive, Shiga inhibitor inactive and HCMV inh inactive.
O=C(CCc1cn2ccccc2n1)NC1CCCc2c1cnn2-c1ccccc1F (configuration not stated) was read as Cycloheximide cs inactive, Pf growth 48h inactive, Pf growth 96h 13µM, Shiga inhibitor inactive and HCMV inh inactive.
Screening CNC(=O)COc1coc(CN2CCN(c3ccccc3OC)CC2)cc1=O returned Cycloheximide cs inactive, Pf growth 48h inactive, Pf growth 96h inconclusive, Shiga inhibitor inactive and HCMV inh inactive.
